This note sets out measurements from PubChem BioAssay AID743279 (National Center for Advancing Translational Sciences (NCATS), 2014).

Among all 360,000 compounds or so, about 17,000 (4.7%) were called active. About 5% were inconclusive and are not listed. Rule as the data show it: active = activity change below about -50%; inconclusive = mostly about -30% to -49%; inactive = weaker than that. The full list was thinned out, with actives kept by preference.
% is scaled to controls: 0 for no effect and ±100 for the full control effect.

A short description of this assay: qHTS for Inhibitors of Inflammasome Signaling: IL-1-beta AlphaLISA Primary Screen. Particulars: THP-1 LPS/ATP IL-1B secretion, 16 h; at 57.5 µM, hits give low values. A digest of the protocol:
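THP-1 cells pretreated 1 hr with compounds (up to 57.5 uM final), then stimulated with LPS (250 ng/mL final) plus ATP (1.25 mM final); secreted IL-1B measured by AlphaLISA after 16 hr, decreased signal indicating inhibition.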
Background: Quantitative high-throughput screening tests each substance at several concentrations.
Consider `Cc1sc2ccccc2c1CNC[C@H]1O[C@@H](n2ccc(=O)[nH]c2=O)[C@H](O)[C@@H]1O`, for which the activity change is -9.54% (inactive).

With `CCc1nc2c(OCc3ccc(F)c(F)c3)cccn2c1N(C)C(=O)c1ccco1`, the activity change was 10.9% (inactive).

For `Clc1cccc(-c2nc(NCC3CCCO3)c3ccccc3n2)c1` (centres undefined), the activity change was -76.8% (active).

Regarding `CC1(C)C=Cc2c(ccc3c2OC[C@@H](c2ccc(O)cc2O)C3)O1`, the activity change was -13.2% (inactive).

On to `CCN(CCN(C)C)C(=O)c1ccc2nc(C)c(N(C)C(=O)CCc3ccccc3)n2c1`, for which the activity change was 10.6% (inactive).

Take `Cc1nc(SCC(=O)c2ccccc2)c([N+](=O)[O-])[nH]1`: the activity change was 23.3% (inactive).

On to `COCCNc1ncnc2c1ncn2[C@H]1CN(Cc2ccc(OC)cc2)C[C@@H](CO)O1`, for which the activity change is -0.989% (inactive).

`CCOC(=O)CSc1nc(N2CCOCC2)c2c(c1C#N)CC(C(C)C)OC2` (centres undefined): the activity change is 56.1% (inactive).

For `CCCCc1c(-c2ccc(Br)cc2)ncn1CCc1ccccc1OC`, the activity change is -93.2% (active).

Turning to `COCCNC(=O)COc1ccc(N(C)S(=O)(=O)c2ccc3ccccc3c2)cc1`, the activity change is 22.7% (inactive).

As for `COc1ccc(-c2cc(-c3ccc(N)cc3)nc(N)c2C#N)cc1OC`, the activity change is 0% (inactive).

`CCNC(=O)N(CC)C[C@H]1N[C@@](CC)(C(=O)OC)[C@H]2C(=O)N(Cc3ccccc3)C(=O)[C@@H]12`: the activity change was 36% (inactive).

`Cc1ccc(-c2csc(NC(=O)C3=COCCO3)n2)cc1C`: the activity change is -88.1% (active).

`COc1ccc(-n2cc(-c3ccccc3)c3c(=S)nc[nH]c32)cc1`: the activity change was 18.8% (inactive).

With `C=CCn1c(COc2ccc(F)cc2)nnc1SCC(=O)Nc1cccc(S(N)(=O)=O)c1`, the activity change was -56.5% (active).

Regarding `COc1ccc(CCNC(=O)COC(=O)Cc2cc(OC)c(OC)c(OC)c2)cc1`, the activity change was 28% (inactive).

As for `O=C1NC[C@H](Cc2ccc(O)cc2)N(C[C@@H]2CCCN2C[C@H](Cc2ccccc2)N2C[C@H](Cc3ccccc3)N(CC3CCCCC3)C(=O)C2=O)C1=O`, the activity change is -15.5% (inactive).

For `COc1cccc(NC(=O)N(C)C[C@@H]2Oc3ncc(Br)cc3C(=O)N([C@@H](C)CO)C[C@H]2C)c1`, the activity change was 2.84% (inactive).

Regarding `CCC(C)N(C(=O)CSc1nnnn1-c1ccccc1OC)C1CCS(=O)(=O)C1` (centres undefined), the activity change was -14.9% (inactive).

For `O=C(O)CC12CC3CC(C1)CC(n1ncc(NCc4ccc(F)cc4)c(Cl)c1=O)(C3)C2`, the activity change is -16% (inactive).

With `CN(C(=O)c1cccc(NC(=O)Cc2ccc(NC(=O)C3CCCN(C(=O)C4CCCC4)C3)cc2)c1)C1CCC1` (centres undefined), the activity change was -10.6% (inactive).

As for `O=C(NNC(=O)C1CCCC1)c1ccc(F)cc1`, the activity change was -5.32% (inactive).

`COc1cc(/C=C2\SC(=O)NC2=O)ccc1OCc1ccc(Cl)nc1`: the activity change is 11.8% (inactive).

Consider `Cc1nnc(NC(=O)C(c2ccccc2)c2ccccc2)s1`, for which the activity change is -5.78% (inactive).

As to `O=P(c1ccc2c(c1)OCCO2)(N1CCOCC1)N1CCOCC1`, the activity change is 8.69% (inactive).

On to `COc1ccc(/C=C/C2=CC(C)(C)NC(=S)N2)c(OC)c1`, for which the activity change was -87.3% (active).

Regarding `CCc1cc(-c2nnn(CCC3COCCO3)c2CC)ccc1-c1cn(Cc2ccc3ccccc3c2)nn1` (centres undefined), the activity change was 52.6% (inactive).

On to `Cc1ccc(N(NC(=O)C(C)(C)O)C(=O)c2ccccc2)cc1C`, for which the activity change is 38.2% (inactive).

For the compound `CSc1ncnc2c1ncn2CCCNCc1ccco1`, the activity change is 15.8% (inactive).

Consider `Cc1ccccc1C(=O)NCC(c1ccco1)N1CCc2ccccc21` (centres undefined), for which the activity change is -20.8% (inactive).

Turning to `FC(F)(F)c1cccc(NC(=S)Nc2cccc(Cl)c2)c1`, the activity change is -14.7% (inactive).

For `NS(=O)(=O)c1ccc(NC(=O)COC(=O)CCc2c[nH]c3ccccc23)cc1`, the activity change is 0% (inactive).

Take `CC1=C(C(=O)N(C)C)CC(CC(=O)NCCc2ccccn2)C(=O)N1CCC1=CCCCC1` (centres undefined): the activity change is -20.1% (inactive).

For `CCN(CC)C(=O)C1=C(C)N(Cc2ccc(OC)cc2)C(=O)C(CC(=O)NCc2ccco2)C1` (centres undefined), the activity change was -25.2% (inactive).

For `Cc1ccc(C)c(-n2c(SCC(=O)O)nc3sc4c(c3c2=O)CCCC4)c1`, the activity change was 0.0998% (inactive).

As to `COc1ccccc1C(=O)COC(=O)CNS(=O)(=O)c1ccc(NC(C)=O)cc1`, the activity change was 9.71% (inactive).

Regarding `COc1ccc(NC(=O)N2CCC(Cc3ccccc3)CC2)cc1`, the activity change was -50.3% (active).

For the compound `COc1cc(CCN=Cc2ccccc2O)c([N+](=O)[O-])cc1OC`, the activity change was 13.4% (inactive).

`O=C(NCCS(=O)(=O)N1CCN(c2ccccc2)CC1)c1cc(=O)c2ccccc2o1`: the activity change is -1.79% (inactive).

With `COc1ccc(N(C)S(=O)(=O)c2ccc3c(c2)CC(C)N3C(=O)C2CC2)c(OC)c1` (centres undefined), the activity change is -63.4% (active).

As to `CC1(C(=O)O)CCN1C(=O)/C=C/c1ccccc1` (centres undefined), the activity change was 23.5% (inactive).

Take `COc1ccc(/C=C/C(=O)OCC(=O)Nc2cccc(Oc3ccccc3)c2)c(OC)c1`: the activity change is -2.25% (inactive).

With `O=C(O)c1ccc2c(=O)n3c(nc2c1)/C(=C/c1ccc(Cl)c([N+](=O)[O-])c1)CC3`, the activity change is -64.3% (active).

Consider `CCOC(=O)Cc1csc(SCC(=O)Nc2ccc(C)cc2F)n1`, for which the activity change was 21% (inactive).

Consider `COc1ccc2oc(=O)cc(-c3cc4ccccc4o3)c2c1`, for which the activity change was -52.1% (active).

On to `O=C(Nc1cc(F)ccc1F)c1ccc2c(=O)n3c(nc2c1)CCC3`, for which the activity change was -13.9% (inactive).

In the case of `CCN(CC)C(=O)C(C)N1c2cccc3cccc(c23)S1(=O)=O` (centres undefined), the activity change was 13.2% (inactive).

Turning to `CC1CCCC(C)N1C(=O)COC(=O)c1ccccc1C(=O)c1ccccc1` (centres undefined), the activity change was -9.64% (inactive).

`O=C1c2cccc3c([N+](=O)[O-])ccc(c23)C(=O)N1CC1CCCO1` (centres undefined): the activity change was -98.7% (active).

Regarding `Cc1c(C(=O)Nc2ccccc2)sc2nc3n(c(=O)c12)CCCCC3`, the activity change was -7.47% (inactive).

In the case of `COCCN(C(=O)c1ccco1)c1nnc(-c2ccc(OC)cc2)s1`, the activity change is -3.55% (inactive).

Turning to `COc1ccc(CNC(=O)C2(CC3CC(c4ccccc4)=NO3)CCN(C(=O)c3cccc(O)c3)CC2)cc1` (centres undefined), the activity change was -61.2% (active).

In the case of `CC1(C)CN(Cc2cccnc2)C(=O)[C@H]1CC(=O)Nc1ccc(Br)cc1`, the activity change is 24.4% (inactive).

`CC(C)C[C@@H]1Cc2[nH][nH]c(=O)c2[C@H](CCc2ccccc2)O1`: the activity change is -2.24% (inactive).

Turning to `C=CCN1C=C(C(=O)c2ccccc2)C(=O)CC1`, the activity change is 14% (inactive).

Turning to `CCc1nc2ccc(C(=O)N(C)Cc3ccco3)cn2c1N(C)C(=O)Cc1ccccc1`, the activity change is -0.908% (inactive).

`CCOC(=O)[C@]12CCCC=C1N(Cc1cccc3ccccc13)C(=O)[C@H](CC(=O)NCC13CC4CC(CC(C4)C1)C3)C2`: the activity change was -26.5% (inactive).

Turning to `CC(=O)Nc1ccc(C(=O)/C=C/c2ccc[nH]2)cc1`, the activity change was -9.5% (inactive).

Consider `CCCS(=O)(=O)Nc1ccc(-c2cn3c(n2)SCC3)cc1`, for which the activity change is -1.84% (inactive).

For `O=S(=O)(c1ccc(Cl)cc1)c1nc(-c2ccco2)oc1N1CCCCC1`, the activity change is -10.9% (inactive).

Regarding `CCOC(=O)C(=Cc1ccccc1)C(=O)c1ccccc1`, the activity change is -98.2% (active).

On to `Cc1nnc(NC(=O)Nc2ccc(Cl)c(Cl)c2)s1`, for which the activity change is -94% (active).

For the compound `C[C@@H]1Cn2cnc(C(=O)Nc3ccc(CNC(=O)OC(C)(C)C)cc3)c2C(=O)N1`, the activity change is -13.5% (inactive).

With `COc1ccccc1C(=O)NC(CCSC)C(=O)N1CCN(C(C)=O)CC1` (centres undefined), the activity change is -2.96% (inactive).

Turning to `Cc1nc2ccccc2c(=O)n1NC(=O)c1ccc(Cl)c([N+](=O)[O-])c1`, the activity change was -60.1% (active).

Take `CC(O)CN(Cc1ccc(Cl)cc1)CC(C)O` (centres undefined): the activity change was -2.11% (inactive).

As for `Cc1nn(C)cc1C(=O)c1ccccc1`, the activity change is 0% (inactive).

For `CCOc1ccc(Cl)cc1-c1cc(C(=O)NCc2cccs2)[nH]n1`, the activity change is -22.8% (inactive).

Regarding `c1ccc(-c2c[nH]c(-c3ccccc3)c2)cc1`, the activity change is 14% (inactive).

On to `COc1cccc(/C=N\Nc2nncc(-c3ccccc3)n2)c1`, for which the activity change was -16.6% (inactive).

Turning to `Cc1ccc(Cn2c(C)c3cnn(CC(=O)NCCN4CCOCC4)c(=O)c3c2C)cc1`, the activity change is -4.12% (inactive).

As for `COc1ccc(S(=O)(=O)N2CCC(C(=O)NCCC(=O)NCCc3cccc(F)c3)CC2)cc1`, the activity change is -8.46% (inactive).

Consider `Cc1ccc(NC(=O)C(c2ccccc2)N2CCN(C(=O)c3ccco3)CC2)cc1` (centres undefined), for which the activity change is 16.1% (inactive).

`CC(=O)Nc1cnc(-c2ccc(O)cc2C)cn1`: the activity change was -15.7% (inactive).

Turning to `O=C(Nc1cccc(NC(=O)c2cccc(F)c2)c1)c1ccccc1`, the activity change was 15.3% (inactive).

Regarding `O=C(Cn1ccc([N+](=O)[O-])n1)NCc1cccs1`, the activity change was 5.04% (inactive).

Turning to `COc1ccc(C(NC(=O)C2CCN(CCCc3ccccc3)CC2)c2cccs2)cc1` (centres undefined), the activity change is -24% (inactive).

In the case of `COC(c1ccccc1)(c1ccccc1)C(Oc1nc(C)cc(C)n1)C(=O)O` (centres undefined), the activity change is 17.2% (inactive).

Regarding `CCCCCCCCn1c2c(c(=N)c3c1CCC3)CCCC2`, the activity change was -89.8% (active).

As to `COc1ccc(C(=O)O/N=C(\N)Cc2ccc(Cl)cc2Cl)cc1OC`, the activity change is -58.9% (active).

Turning to `CC(C)(C)OC(=O)N1CCN(C(=O)c2[nH]c(C(F)(F)F)nc2-c2ccccc2)CC1`, the activity change is 13.4% (inactive).

In the case of `COc1ccc(Cc2nnc(NC(=O)c3cc(OC)c(OC)c(OC)c3)s2)cc1OC`, the activity change was 64.7% (inactive).

For the compound `Cc1ccc(O)c(-c2cc(C(=O)Nc3c(C)n(C)n(-c4ccccc4)c3=O)[nH]n2)c1`, the activity change was 0% (inactive).

Regarding `O=[N+]([O-])c1ccccc1/C=C/CN1CCC(O)CC1`, the activity change is 7.25% (inactive).
